Assay results from the supplement of paper PMC11732987, “Enantioselective OTUD7B fragment discovery through chemoproteomics screening and high-throughput optimisation” (Communications Chemistry, 2025).

Key:
Test in all cases: log2 ratio of Biotin-Ahx-Ub-VS probe labelling (compound/DMSO); higher = less target engagement, active = hit call of the paper (q ≤ 0.05, log2 ratio ≤ -1)
Conditions in all cases: treatment time: 3 h
[1] = compound: CCC1N(CCc2sccc12)C(=O)CCl
Method in brief: (§1)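 Compound at 50 or 200 µM, or DMSO, was applied for 3 h in triplicate to HEK293T lysate (495 µg per sample, Tris/CHAPS/IGEPAL buffer with protease inhibitors), after which Biotin-Ahx-Ub-VS was added at 0.5 µM final for 1 h. The labelled DUBs were pulled down with NeutrAvidin, digested with LysC and trypsin, and run by diaPASEF LC-MS/MS. Ratios are averaged base-two logs of compound over DMSO from median-normalised label-free quantities by unpaired t-test, counting only proteins with at least 2 unique peptides.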

[2] = compound: CN1c2ccccc2C(CS1(=O)=O)NC(=O)CCl
Method in brief: as §1

[3] = compound: Cl.ClCC(=O)N1CCc2ncncc2C1
Method in brief: as §1

[4] = compound: Cl.Cn1ncc2C(CCCc12)NC(=O)CCl
Method in brief: as §1

[5] = compound: ClCC(=O)NC1CCOc2ccccc12
Method in brief: as §1

[6] = compound: ClCC(=O)NC1CCCc2ccccc12
Method in brief: (§2)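 Spectronaut label-free, global-median-normalised protein quantities underlie these values, which are average ratios of compound to vehicle from an unpaired t-test. They are reported as log2 and include only proteins identified by two or more unique peptides. Samples of HEK293T lysate (495 µg) were treated in triplicate with a compound concentration series or vehicle for 3 h, then labelled with Biotin-Ahx-Ub-VS at 0.5 µM final for 1 h before NeutrAvidin enrichment, LysC and trypsin digestion, and diaPASEF LC-MS/MS.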

[7] = compound: ClCC(=O)N[C@@H]1CCCc2ccccc12
Method in brief: as §2

[8] = compound: ClCC(=O)N[C@H]1CCCc2ccccc12
Method in brief: as §2

[9] = compound: CCC1N(CCc2cc(OC)c(Cl)cc12)C(=O)CCl
Method in brief: as §1

[10] = compound: CCCC1N(CCc2cc(OC)c(OC)cc12)C(=O)CCl
Method in brief: as §1

Measured: log2 ratio of Biotin-Ahx-Ub-VS probe labelling

USP46 (UniProt P62068)
Chain of UniProt P62068 (P62068 whole entry): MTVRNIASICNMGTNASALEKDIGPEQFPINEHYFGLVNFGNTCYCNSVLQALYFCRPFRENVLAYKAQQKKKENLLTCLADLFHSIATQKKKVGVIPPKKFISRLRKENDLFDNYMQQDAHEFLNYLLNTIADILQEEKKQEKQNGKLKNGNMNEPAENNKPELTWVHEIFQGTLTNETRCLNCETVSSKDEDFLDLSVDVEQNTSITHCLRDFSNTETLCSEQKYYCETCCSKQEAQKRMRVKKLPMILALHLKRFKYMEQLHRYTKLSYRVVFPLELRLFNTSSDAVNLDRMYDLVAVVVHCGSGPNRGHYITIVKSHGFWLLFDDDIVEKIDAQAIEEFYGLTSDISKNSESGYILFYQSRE
inactive: [1]; compound concentration: 50uM 0.00875 | [1]; compound concentration: 200uM -0.386 | [2]; compound concentration: 50uM -0.283 | [2]; compound concentration: 200uM -0.392 | [3]; compound concentration: 50uM -0.496 | [3]; compound concentration: 200uM -0.363 | [4]; compound concentration: 50uM 0.0697 | [4]; compound concentration: 200uM -0.0122 | [5]; compound concentration: 50uM -0.118 | [5]; compound concentration: 200uM -0.18 | [6]; compound concentration: 0.78uM -0.00158 | [6]; compound concentration: 1.56uM -0.0881 | [6]; compound concentration: 3.13uM -0.475 | [6]; compound concentration: 6.25uM -0.276 | [6]; compound concentration: 12.5uM -0.393 | [6]; compound concentration: 25uM -0.421 | [6]; compound concentration: 50uM -0.311 | [6]; compound concentration: 100uM 0.116 | [6]; compound concentration: 200uM -0.326 | [7]; compound concentration: 0.78uM -0.158 | [7]; compound concentration: 1.56uM -0.00787 | [7]; compound concentration: 3.13uM 0.116 | [7]; compound concentration: 6.25uM 0.0618 | [7]; compound concentration: 12.5uM 0.00378 | [7]; compound concentration: 25uM -0.153 | [7]; compound concentration: 50uM -0.14 | [7]; compound concentration: 100uM -0.166 | [7]; compound concentration: 200uM -0.243 | [8]; compound concentration: 0.78uM 0.11 | [8]; compound concentration: 1.56uM -0.348 | [8]; compound concentration: 3.13uM -0.0607 | [8]; compound concentration: 6.25uM -0.153 | [8]; compound concentration: 12.5uM 0.0225 | [8]; compound concentration: 25uM -0.138 | [8]; compound concentration: 50uM 0.0154 | [8]; compound concentration: 100uM -0.107 | [8]; compound concentration: 200uM -0.288 | [9]; compound concentration: 50uM -0.0362 | [10]; compound concentration: 50uM -0.446 | [10]; compound concentration: 200uM -0.735
active: [9]; compound concentration: 200uM -1.5

UniProt Q9UGI0
Chain of UniProt Q9UGI0 (Q9UGI0 whole entry): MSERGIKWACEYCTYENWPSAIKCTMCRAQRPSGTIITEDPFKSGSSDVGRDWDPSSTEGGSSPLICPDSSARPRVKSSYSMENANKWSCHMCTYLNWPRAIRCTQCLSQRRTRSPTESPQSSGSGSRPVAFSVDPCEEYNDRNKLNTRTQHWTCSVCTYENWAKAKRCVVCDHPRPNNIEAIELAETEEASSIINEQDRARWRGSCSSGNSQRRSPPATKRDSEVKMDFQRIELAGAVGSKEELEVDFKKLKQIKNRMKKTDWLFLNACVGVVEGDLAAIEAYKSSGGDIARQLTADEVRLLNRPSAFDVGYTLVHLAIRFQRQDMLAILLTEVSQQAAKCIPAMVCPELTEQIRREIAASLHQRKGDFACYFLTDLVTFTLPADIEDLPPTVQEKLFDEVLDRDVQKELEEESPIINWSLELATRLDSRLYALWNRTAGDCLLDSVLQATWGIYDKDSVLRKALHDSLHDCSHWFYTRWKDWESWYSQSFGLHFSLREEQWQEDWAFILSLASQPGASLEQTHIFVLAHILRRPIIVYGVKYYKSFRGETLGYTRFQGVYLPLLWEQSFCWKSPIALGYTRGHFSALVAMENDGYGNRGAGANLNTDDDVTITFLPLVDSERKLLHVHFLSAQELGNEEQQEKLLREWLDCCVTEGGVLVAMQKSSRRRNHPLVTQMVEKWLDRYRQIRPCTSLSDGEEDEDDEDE
inactive: [1]; compound concentration: 50uM -0.292 | [1]; compound concentration: 200uM -0.203 | [2]; compound concentration: 50uM -0.406 | [2]; compound concentration: 200uM 0.104 | [3]; compound concentration: 50uM -0.538 | [3]; compound concentration: 200uM -0.31 | [4]; compound concentration: 50uM -0.202 | [4]; compound concentration: 200uM 0.279 | [5]; compound concentration: 50uM 0.0945 | [5]; compound concentration: 200uM -0.4 | [6]; compound concentration: 0.78uM -0.0262 | [6]; compound concentration: 1.56uM 0.0502 | [6]; compound concentration: 3.13uM -0.0706 | [6]; compound concentration: 6.25uM 0.0502 | [6]; compound concentration: 12.5uM 0.00734 | [6]; compound concentration: 25uM -0.073 | [6]; compound concentration: 50uM -0.0421 | [6]; compound concentration: 100uM -0.161 | [6]; compound concentration: 200uM -0.304 | [7]; compound concentration: 0.78uM 0.0537 | [7]; compound concentration: 1.56uM -0.0707 | [7]; compound concentration: 3.13uM 0.111 | [7]; compound concentration: 6.25uM -0.134 | [7]; compound concentration: 12.5uM -0.0472 | [7]; compound concentration: 25uM -0.0247 | [7]; compound concentration: 50uM -0.136 | [7]; compound concentration: 100uM -0.218 | [7]; compound concentration: 200uM -0.262 | [8]; compound concentration: 0.78uM -0.114 | [8]; compound concentration: 1.56uM 0.117 | [8]; compound concentration: 3.13uM -0.00437 | [8]; compound concentration: 6.25uM -0.00155 | [8]; compound concentration: 12.5uM -0.143 | [8]; compound concentration: 25uM -0.115 | [8]; compound concentration: 50uM 0.0192 | [8]; compound concentration: 100uM -0.022 | [8]; compound concentration: 200uM -0.133 | [9]; compound concentration: 50uM -0.0637 | [9]; compound concentration: 200uM -0.0883 | [10]; compound concentration: 50uM -0.0341 | [10]; compound concentration: 200uM -0.418

USP8 (UniProt P40818)
Chain of UniProt P40818 (P40818 whole entry): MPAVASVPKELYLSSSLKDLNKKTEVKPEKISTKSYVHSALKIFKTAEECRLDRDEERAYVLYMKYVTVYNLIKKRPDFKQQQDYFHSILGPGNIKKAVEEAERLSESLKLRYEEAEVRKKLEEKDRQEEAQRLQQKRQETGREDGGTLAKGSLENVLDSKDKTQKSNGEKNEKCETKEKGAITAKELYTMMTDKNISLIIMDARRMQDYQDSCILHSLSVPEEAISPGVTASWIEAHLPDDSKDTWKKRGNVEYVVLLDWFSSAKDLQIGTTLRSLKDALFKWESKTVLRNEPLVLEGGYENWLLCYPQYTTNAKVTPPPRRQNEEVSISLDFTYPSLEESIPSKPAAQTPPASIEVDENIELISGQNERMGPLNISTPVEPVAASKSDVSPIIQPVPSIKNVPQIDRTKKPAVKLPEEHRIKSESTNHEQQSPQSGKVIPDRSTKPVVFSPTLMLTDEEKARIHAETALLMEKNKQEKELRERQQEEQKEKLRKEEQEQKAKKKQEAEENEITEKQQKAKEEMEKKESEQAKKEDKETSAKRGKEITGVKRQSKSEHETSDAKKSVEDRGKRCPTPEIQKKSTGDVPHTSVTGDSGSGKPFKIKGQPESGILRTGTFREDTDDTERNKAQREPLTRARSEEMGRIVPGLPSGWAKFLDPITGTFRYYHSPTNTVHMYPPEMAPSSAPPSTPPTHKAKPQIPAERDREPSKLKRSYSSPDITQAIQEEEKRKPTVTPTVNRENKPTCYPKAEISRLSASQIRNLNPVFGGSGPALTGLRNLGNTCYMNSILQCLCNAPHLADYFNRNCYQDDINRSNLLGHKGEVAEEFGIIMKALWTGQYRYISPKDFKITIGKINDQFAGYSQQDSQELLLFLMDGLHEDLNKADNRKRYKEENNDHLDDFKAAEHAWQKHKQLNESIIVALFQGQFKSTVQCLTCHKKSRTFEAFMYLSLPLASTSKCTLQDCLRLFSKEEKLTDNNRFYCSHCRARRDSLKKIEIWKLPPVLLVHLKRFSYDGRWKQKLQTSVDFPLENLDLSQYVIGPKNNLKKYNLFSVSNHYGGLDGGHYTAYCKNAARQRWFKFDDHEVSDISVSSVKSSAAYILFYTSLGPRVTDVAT
inactive: [1]; compound concentration: 50uM -0.18 | [1]; compound concentration: 200uM -0.116 | [2]; compound concentration: 50uM -0.21 | [2]; compound concentration: 200uM -0.21 | [3]; compound concentration: 50uM -0.0841 | [3]; compound concentration: 200uM -0.378 | [4]; compound concentration: 50uM -0.0611 | [4]; compound concentration: 200uM 0.0851 | [5]; compound concentration: 50uM -0.212 | [5]; compound concentration: 200uM -0.0542 | [6]; compound concentration: 0.78uM -0.0473 | [6]; compound concentration: 1.56uM 0.0438 | [6]; compound concentration: 3.13uM -0.127 | [6]; compound concentration: 6.25uM -0.0217 | [6]; compound concentration: 12.5uM -0.0947 | [6]; compound concentration: 25uM -0.0983 | [6]; compound concentration: 50uM -0.0766 | [6]; compound concentration: 100uM -0.0121 | [6]; compound concentration: 200uM -0.102 | [7]; compound concentration: 0.78uM -0.0947 | [7]; compound concentration: 1.56uM -0.0445 | [7]; compound concentration: 3.13uM -0.000329 | [7]; compound concentration: 6.25uM -0.0324 | [7]; compound concentration: 12.5uM -0.0744 | [7]; compound concentration: 25uM -0.057 | [7]; compound concentration: 50uM -0.0549 | [7]; compound concentration: 100uM -0.0496 | [7]; compound concentration: 200uM -0.123 | [8]; compound concentration: 0.78uM -0.131 | [8]; compound concentration: 1.56uM -0.0656 | [8]; compound concentration: 3.13uM -0.0464 | [8]; compound concentration: 6.25uM 0.0547 | [8]; compound concentration: 12.5uM 0.00701 | [8]; compound concentration: 25uM -0.0406 | [8]; compound concentration: 50uM 0.000255 | [8]; compound concentration: 100uM -0.0245 | [8]; compound concentration: 200uM -0.143 | [9]; compound concentration: 50uM -0.0467 | [9]; compound concentration: 200uM -0.231 | [10]; compound concentration: 50uM -0.414 | [10]; compound concentration: 200uM -0.636

USP47 (UniProt Q96K76)
Chain of UniProt Q96K76 (Q96K76 whole entry): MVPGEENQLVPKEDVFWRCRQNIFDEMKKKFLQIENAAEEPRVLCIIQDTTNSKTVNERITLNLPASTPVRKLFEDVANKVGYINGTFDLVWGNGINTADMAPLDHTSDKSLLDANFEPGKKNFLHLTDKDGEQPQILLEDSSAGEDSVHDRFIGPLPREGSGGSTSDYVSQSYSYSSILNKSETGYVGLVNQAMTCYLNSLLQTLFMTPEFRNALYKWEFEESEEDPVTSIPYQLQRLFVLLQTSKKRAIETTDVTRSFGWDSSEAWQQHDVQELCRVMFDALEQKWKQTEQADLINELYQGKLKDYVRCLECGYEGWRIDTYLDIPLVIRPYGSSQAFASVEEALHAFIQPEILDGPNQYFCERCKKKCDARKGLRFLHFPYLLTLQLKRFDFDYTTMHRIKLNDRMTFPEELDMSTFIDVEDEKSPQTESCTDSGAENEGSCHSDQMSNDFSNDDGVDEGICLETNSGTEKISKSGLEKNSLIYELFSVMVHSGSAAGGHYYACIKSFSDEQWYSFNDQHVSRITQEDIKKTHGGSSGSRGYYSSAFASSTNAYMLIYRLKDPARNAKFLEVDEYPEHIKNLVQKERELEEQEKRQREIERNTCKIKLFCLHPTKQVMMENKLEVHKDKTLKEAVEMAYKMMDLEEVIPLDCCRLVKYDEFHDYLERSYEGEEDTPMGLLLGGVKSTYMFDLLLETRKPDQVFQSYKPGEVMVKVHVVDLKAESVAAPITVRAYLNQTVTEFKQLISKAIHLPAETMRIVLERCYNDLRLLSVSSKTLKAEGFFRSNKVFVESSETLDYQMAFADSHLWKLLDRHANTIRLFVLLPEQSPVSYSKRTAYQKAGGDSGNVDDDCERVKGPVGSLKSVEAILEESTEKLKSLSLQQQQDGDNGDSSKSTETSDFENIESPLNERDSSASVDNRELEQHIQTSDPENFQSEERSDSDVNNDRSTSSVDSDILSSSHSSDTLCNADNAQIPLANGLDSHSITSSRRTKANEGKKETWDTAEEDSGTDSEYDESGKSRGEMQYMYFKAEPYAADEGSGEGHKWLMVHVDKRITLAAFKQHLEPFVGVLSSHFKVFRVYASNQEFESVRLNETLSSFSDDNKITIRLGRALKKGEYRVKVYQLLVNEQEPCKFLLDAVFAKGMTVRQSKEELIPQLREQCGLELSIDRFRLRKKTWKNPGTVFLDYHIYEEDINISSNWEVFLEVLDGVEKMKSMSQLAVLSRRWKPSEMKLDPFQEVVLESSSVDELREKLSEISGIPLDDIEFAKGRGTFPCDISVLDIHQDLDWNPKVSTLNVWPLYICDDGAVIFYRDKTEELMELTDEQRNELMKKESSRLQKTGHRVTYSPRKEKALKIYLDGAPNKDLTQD
inactive: [6]; compound concentration: 0.78uM -0.835 | [6]; compound concentration: 1.56uM -0.97 | [7]; compound concentration: 1.56uM -0.399 | [7]; compound concentration: 3.13uM -0.592 | [7]; compound concentration: 6.25uM -0.585 | [7]; compound concentration: 12.5uM -0.654 | [7]; compound concentration: 25uM -0.26 | [7]; compound concentration: 50uM -0.749 | [7]; compound concentration: 100uM -0.609 | [7]; compound concentration: 200uM 0.134 | [8]; compound concentration: 0.78uM -0.545 | [8]; compound concentration: 1.56uM -0.834 | [8]; compound concentration: 3.13uM -0.514 | [8]; compound concentration: 12.5uM -0.725 | [8]; compound concentration: 25uM -0.536 | [8]; compound concentration: 50uM -0.911 | [8]; compound concentration: 200uM -0.929
active: [6]; compound concentration: 3.13uM -1.96 | [6]; compound concentration: 6.25uM -1.31 | [6]; compound concentration: 12.5uM -2.62 | [6]; compound concentration: 25uM -2.65 | [6]; compound concentration: 50uM -1.54 | [6]; compound concentration: 100uM -1.65 | [6]; compound concentration: 200uM -1.87 | [7]; compound concentration: 0.78uM -1.55 | [8]; compound concentration: 6.25uM -1.57 | [8]; compound concentration: 100uM -1.22
